# Screens deposited in PubChem BioAssay by National Center for Advancing Translational Sciences (NCATS).
# HT1080 IDH1KD tx: kills HT-1080 cells with IDH1 knockdown; HT-1080 IDH1 knockdown viability, ATP luminescence, 48 h; Potency, µM (highest dose often 46.1 µM), without a hit: at the highest dose activity, negative = toxicity, usual class: cytotoxic; AID 686971; actives 2% (n = 360,000);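 further: potency means the concentration at half of the fitted maximal effect; 0% = DMSO wells and -100% = cell-free medium wells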
#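 IDH1KD HT-1080 cells, 750/well, RPMI + 5% FBS; compound pinned after 2 h settling; 48 h, 37 °C; CellTiter-Glo luminescence; % activity normalised to DMSO and no-cell wells; curves fitted, classed by r2 and efficacy.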
# HT1080NT lethal: kills 2HG-producing HT-1080-NT fibrosarcoma cells | Potency, µM (series often up to 46.1 µM), inactives show top-dose activity, negative = less viability, usual class: cytotoxic | HT-1080-NT fibrosarcoma viability, CellTiter-Glo ATP luminescence, 48 h | actives 1.6% (n = 360,000);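 further: NT is the 2HG producing partner of a matched IDH1 knockdown line; potency means the concentration at half of the fitted maximal effect; 0% = DMSO-treated cells and -100% = media-only wells without cells; nearly all actives have a fitted effect of over 55% in size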
#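 Viability of the 2HG-overproducing fibrosarcoma line after 48 hours of compound exposure at 37 degrees C was determined by luminescence with CellTiter-Glo, and concentration-effect curves were then fitted and categorized.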
# IL1B secr inh: inhibitors of inflammasome signaling (IL-1 beta secretion); THP-1 LPS/ATP IL-1B secretion, AlphaLISA, 16 h; active compounds read low; activity change, % at 57.5 µM; actives 4.7% (n = 360,000); in the data active means activity change below about -50%; inconclusive means mostly about -30% to -49%
#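 Secreted IL-1B measured by AlphaLISA bead assay after 16 h compound exposure of THP-1 cells; compounds (final up to 57.5 uM) added 1 h before LPS (250 ng/mL) and ATP (1.25 mM) stimulation; lower signal means less secretion.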
# TDP1 cell CPT: growth inhibition of DT40 Tdp1-/-;hTDP1 cells with camptothecin (screen for TDP1 inhibitors); actives 12% (n = 420,000); Potency, µM (highest dose often 46.2 µM), without a hit: at the highest dose activity change, negative = growth inhibition, usual class: inhibitors; chicken DT40 Tdp1-/-;hTDP1 cells + 20 nM CPT, ATP luminescence, 48 h; further: potency means the concentration at half of the fitted maximal effect; nearly all actives have a fitted effect of over 55% in size
#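 Chicken DT40 Tdp1-/- cells complemented with human TDP1, 400 cells/well, exposed to compounds plus 20 nM camptothecin for at least 48 h at 37 C; viability read as ATP content by CellTiter-Glo luminescence.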
# DT40 TDP1 no CPT: qHTS for Inhibitors of human tyrosyl-DNA phosphodiesterase 1 (TDP1): qHTS in cells in absence of CPT; AID 686978, 2013; DT40 Tdp1-/- hTDP1 cells, no CPT, ATP luminescence, 48 h; actives 15% (n = 420,000); Potency, µM (top dose mostly 46.2 µM), without a hit: at the highest dose activity change, negative = growth inhibition, usual class: inhibitors; further: potency means the concentration at half of the fitted maximal effect; nearly all actives have a fitted effect of over 55% in size
#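 Compound effects on proliferation are scored in DT40 Tdp1-/-;hTDP1 cells in the absence of CPT. ATP levels (CellTiter-Glo luminescence) are recorded after a ≥48 hr, 37 °C incubation.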
# * = called active by the depositor; ? = inconclusive; nt = not tested or not shown; [ ] = remark or other dose. Sampled rows, rich in hits. Any-hit rate of the full collection: about 19%. Unless noted, the call rests on the fitted dose curve; in most records, active means well fitted curve in the direction sought with a large enough effect; inconclusive means small, poorly fitted or top-dose-only effect, or another doubt; inactive means no such curve, though single readings can be large; an effect the other way counts as inactive or inconclusive. Unless noted, on the % scale 0 is the no-effect control and ±100 the full control effect.
SMILES,HT1080 IDH1KD tx,HT1080NT lethal,IL1B secr inh,TDP1 cell CPT,DT40 TDP1 no CPT
CCc1cccc(C)c1NC(=S)NCc1ccc2c(c1)cc(C)n2C,-2%,-4%,-24,21µM*,16µM*
CC(C)N1CCNCC1,-1%,-1%,11,-6%,0%
CCCCC1=CC2=C(c3ccco3)C(=O)C(C)(OC(=O)c3ccc(OC)cc3)C(=O)C2=CN1CCOC (stereo unspecified),0%,3%,-19,-26%,-17%
COc1cc(NC(=O)CN2CCN(CC(=O)Nc3ccccc3OC)CC2)cc(OC)c1,-3%,-6%,-10,16µM*,?
C=CC[n+]1c(-c2ccc(OC)c(OC)c2)csc1NNC(=O)Nc1ccccc1,16µM*,?,-75*,7.3µM*,6.5µM*
CCCCN1C(=O)C(CC(=O)NCCCCc2ccccc2)CC(C(=O)N2CCOCC2)=C1C (stereo unspecified),5%,-2%,5,3%,-10%
CC1=CC(C)(C)N2C(=O)C3(N=C(N)NC(Nc4ccccc4)=N3)c3cc(C)cc1c32 (stereo unspecified),?,?,-78*,?,18µM*
COc1ccc(CN2CCOc3ccc(CN4CCCCC4CO)cc3C2)c(OC)c1 (stereo unspecified),nt,nt,nt,4%[9.04 µM],?
O=C(N/N=C/c1cn(-c2ccccc2)nc1-c1cccnc1)c1ccccc1,?,-25%,?,23µM*,23µM*
COc1cc(OC)cc(C(=O)Nc2cc(-c3nc4cccnc4s3)ccc2C)c1,nt,nt,nt,?,10µM*
COC(=O)C(C)n1nnc2sc(-c3ccccc3)cc2c1=O (stereo unspecified),12%,?,-9,?,18µM*
Cn1c(-c2cc(Br)ccc2O)n[nH]c1=S,7%,-24%,?,-8%,-5%
CC(C)(C)SCCNC(=O)CN(c1ccccc1)S(=O)(=O)c1ccc(F)cc1,18%,-3%,8,1%,-17%
COc1ccccc1NC(=O)CSCc1cc(=O)n2c(C)csc2n1,4%,3%,35,-17%,22%
Cc1ccc(NCCC(=O)c2cccc([N+](=O)[O-])c2)c(C)c1,?,?,-16,8.2µM*,10µM*
CNC(=O)CN(c1cc(OCCOC)c(Cl)cc1Cl)S(=O)(=O)c1ccc(OC)cc1,28%,15%,-4,24%,0%
Cc1nn(-c2ccccc2)c(Cl)c1C(=O)NNC(=O)c1ccccc1O,?,-24%,111,?,13µM*
C=CCC[C@H](Cc1ccc(F)cc1)C(=O)OC[C@@H](C)NC(=O)[C@@H](CC=C)CC(=O)N[C@@H](CO)Cc1ccccc1,4%,3%,-11,?,15µM*
COCCCNC(=O)c1oc2c(c1C)-c1nn(Cc3ccccc3Cl)cc1CC2,nt,nt,nt,?,18µM*
CCOC(=O)c1ccc(S(=O)(=O)NCCNCc2ccccc2)cc1,-13%,-10%,-76*,?,?
CCn1c2c(c(=N)c3c1CCC3)CCCC2,-19%,?,40,?,9.2µM*
Cc1nn2c(N3CCOCC3)cc(C(C)(C)C)nc2c1-c1ccccc1,11%,-2%,5,?,?
C=CCN(CC=C)C(=S)NC(=O)Cc1cccc2ccccc12,?,-6%,34,?,?
CC(C)Oc1ccc(C(=O)Nc2nc3c(s2)CC(C(C)(C)C)CC3)cc1 (stereo unspecified),nt,nt,nt,16µM*,13µM*
COC(=O)c1ccc(COC(=O)[C@@H]2CC(O)CN2S(=O)(=O)c2ccccc2[N+](=O)[O-])cc1 (stereo partly specified),-6%,-3%,-97*,-12%,-16%
SMILES,HT1080 IDH1KD tx,HT1080NT lethal,IL1B secr inh,TDP1 cell CPT,DT40 TDP1 no CPT
COC(=O)CNC(=O)COC(=O)/C=C/c1ccc(F)cc1,-1%,-1%,-25,3%,-16%
CCCCCC(=O)Nc1cccc(-c2nc3ncccc3o2)c1,-3%,-12%,-99*,2%,-18%
Cc1cc(NC(=O)CSc2nnc(CNc3ccc(F)cc3)n2C2CCCCC2)no1,?,-3%,-9,10µM*,?
CCNc1c([N+](=O)[O-])c(=O)n(CC)c2ccccc12,1%,4%,-9,-2%,-13%
Cc1ccccc1OC(=O)C1C(c2ccccc2)C(C(=O)O)C1c1ccccc1 (stereo unspecified),2%,-2%,7,2%,-14%
CC(=O)c1cc(-c2ccc(F)cc2)n(CCC(=O)Nc2cc(C)[nH]n2)c1C,4%,10%,-17,9%,-22%
Cc1ccc(-n2cc(CNCCN3CCOC3=O)c(-c3ccc(F)cc3)n2)cc1,-23%,-20%,-71*,23µM*,?
CCOc1ccccc1/C=C(/C#N)C(N)=O,3%,0%,27,-1%,1%
N/C(=N\OC(=O)c1ccc(Cl)cc1)c1ccccn1,?,0%[9.24 µM],-23,-9%,-4%
COC(=O)c1ccc(COc2ccccc2/C=C(\C#N)C(=O)Nc2ccc(C)cc2)cc1,-26%,-7%,12,6.5µM*,5.2µM*
NNC(=O)c1ccc(N2CCc3ccccc32)c([N+](=O)[O-])c1,-11%,-17%,-12,-21%,?
Cc1ccc(CCNC(=O)c2ccc(CSc3nc4ccncc4n3Cc3ccc(F)cc3)cc2)cc1,nt,nt,nt,16µM*,16µM*
CCOC(=O)N1CCC(NC(=O)c2cnn(-c3cccc(Cl)c3C)c2C2CCN(C(=O)OC(C)(C)C)CC2)CC1,nt,nt,nt,-15%,-10%
CCOC(=O)c1c(C)oc2nc(C)nc(NCc3cccc(OC)c3)c12,nt,nt,nt,16µM*,?
CNC(=O)CN(Cc1ccccc1)S(=O)(=O)c1ccccc1,22%,0%,-7,5%,0%
O=C(O)CCCC(=O)Nc1ccc2c(c1)oc1ccccc12,5%,5%,53,2%,21%
CCc1cc(=O)oc2c(CNCc3c(F)cccc3Cl)c(O)ccc12,0%,9%,10,18µM*,-2%
CC(OC(=O)C1CCN(S(=O)(=O)c2ccc(F)cc2)CC1)C(=O)NC1CCCCC1C (stereo unspecified),4%,2%,4,-16%,-29%
CSc1ccccc1OCc1cc(C(=O)N2CCc3[nH]cnc3C2c2ccccn2)no1 (stereo unspecified),5%,3%,-15,-14%,2.9µM*
COc1ccc(-c2nc3cc(C)c(Br)c(C)n3c2Cc2cccc(F)c2)cc1OC,-29%,?,-16,?,?
Cc1cccc(CS(=O)(=O)Cc2ccc(C(=O)NCc3cccnc3)o2)c1,7%,5%,10,-12%,-12%
O=C(Nc1ccncc1)c1cc(C2CCCCN2C(=O)CCc2ccccc2)on1 (stereo unspecified),20%,-4%,1,?,?
